Assay outcomes (PubChem BioAssay)
ERK AVP block: inhibitors of vasopressin-stimulated ERK signaling pathway | HEK293-V1b, vasopressin-stimulated pERK AlphaScreen | Potency, µM (top dose mostly 57.5 µM), for inactives: at the top dose activity, negative = inhibition, most hits filed as inhibitors | hit rate 0.99% among 72,000 | AID 995; note: % is set by controls: 0 for no effect and ±100 for the full control effect; nearly all actives have a fitted effect of over 55% in size
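qHTS, compounds titrated on V1b-expressing HEK293 cells. Preincubation 30 min at 37C, vasopressin 25 nM for 5 min, lysis 10 min, bead incubation 5 hr at room temperature.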
CRE Fsk mod: modulators of forskolin-stimulated CRE signaling in CHO cells; CHO CRE-bla reporter (cAMP response element driving beta-lactamase), forskolin EC10, beta-lactamase ratio; Potency, µM (highest dose often 38.2 µM), for the others: at the highest dose activity change, negative = inhibition, most hits filed as activators; hit rate 2.5% among 71,000; AID 662; active = well fitted activation curve with a large enough effect in the signal ratio, with a control signal flat, not every such curve was filed as active; inconclusive = small, poorly fitted or top-dose-only effect, or effect the other way, or a change in a side signal; the % refers to the signal ratio; note: % of control where 0% means no effect
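Modulation of forskolin-driven signalling is measured in CHO cells carrying a CRE-controlled beta-lactamase reporter. Cells are stimulated with EC10 NKH 477 in the presence of titrated compound for 3 h at 37 °C, then loaded with CCF4 for 2 h at room temperature.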
HEK293 cAMP cs: parental HEK293 cAMP activation (counter-screen). hit rate 2.5% among 73,000. parental HEK293 CNG cAMP sensor, membrane potential fluorescence. Potency, µM (titrated, usually from 57.1 µM), for the others: at the highest dose activation, actives largely listed as activators. AID 938; note: % of control where 0% means no effect; nearly all actives have a fitted effect of over 55% in size
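Parental HEK 293 cells stably expressing a cAMP-gated CNG channel were loaded with membrane potential dye containing 100 uM RO 20-1724 for 60 min. Compound added for 30 min; depolarization read as fluorescence intensity at 590 nm.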
TSHR ag: activates the human thyroid stimulating hormone receptor; hit rate 0.48% among 73,000; Potency, µM (highest dose often 57.1 µM), without a hit: at the top dose activation, most hits filed as activators; P16473; HEK293-CNG-TSHR cells (CNG channel as cAMP sensor), membrane potential dye, cAMP; active = well fitted activation curve with a large enough effect in the main read-out, with a control signal flat, not every such curve was filed as active; inconclusive = small, poorly fitted or top-dose-only effect, or a change in a side signal; inactive = no such curve, though single readings can be large or run the other way; % of control where 0% means no effect;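 note: the control signal comes from parental cells without the receptor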
Target sequence (P16473 whole entry, looked up): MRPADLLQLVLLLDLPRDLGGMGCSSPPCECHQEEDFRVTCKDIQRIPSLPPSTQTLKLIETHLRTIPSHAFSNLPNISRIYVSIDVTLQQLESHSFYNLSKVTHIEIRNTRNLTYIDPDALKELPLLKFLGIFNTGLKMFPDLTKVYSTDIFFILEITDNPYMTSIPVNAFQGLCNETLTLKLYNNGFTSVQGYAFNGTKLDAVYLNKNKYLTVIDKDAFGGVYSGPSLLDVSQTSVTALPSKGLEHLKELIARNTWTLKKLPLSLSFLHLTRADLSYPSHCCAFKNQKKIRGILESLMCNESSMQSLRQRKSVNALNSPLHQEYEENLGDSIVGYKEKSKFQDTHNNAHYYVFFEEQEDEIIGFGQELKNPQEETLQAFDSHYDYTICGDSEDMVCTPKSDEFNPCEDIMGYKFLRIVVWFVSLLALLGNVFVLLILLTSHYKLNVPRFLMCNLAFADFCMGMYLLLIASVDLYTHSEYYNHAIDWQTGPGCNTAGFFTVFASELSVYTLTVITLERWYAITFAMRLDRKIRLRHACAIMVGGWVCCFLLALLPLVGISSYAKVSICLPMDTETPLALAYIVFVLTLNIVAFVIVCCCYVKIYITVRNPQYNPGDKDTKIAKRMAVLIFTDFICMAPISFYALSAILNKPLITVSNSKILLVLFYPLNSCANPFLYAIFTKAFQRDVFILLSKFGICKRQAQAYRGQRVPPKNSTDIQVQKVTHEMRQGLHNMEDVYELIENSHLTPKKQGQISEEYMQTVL
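HEK 293 cells stably expressing TSHR and a modified CNG channel, with CNG-only parental cells as counterscreen, were preloaded 60 min at room temperature with membrane potential dye containing 100 uM RO 20-1724. Compound exposure was 30 min, and depolarization was read as fluorescence at 590 nm.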
* hit, by the source's call; ? = inconclusive; nt = not tested or not shown; [ ] = another dose, or the depositor's remark. An excerpt weighted towards active compounds, which were near 6% of everything screened. Unless noted, calls come from the whole dose curve; as a rule, active = well fitted curve in the direction sought with a large enough effect; inconclusive = small, poorly fitted or top-dose-only effect, or another doubt; inactive = no such curve, though single readings can be large; an effect the other way counts as inactive or inconclusive. Potency is the fitted concentration of half-maximal effect.

SMILES | ERK AVP block | CRE Fsk mod | HEK293 cAMP cs | TSHR ag
CCOC(=O)c1cnc(-n2nc(C)cc2C)nc1NCCc1ccccc1 | ? | ? | 25.1µM* | ?
O=C(/C=C/c1ccc2c(c1)OCO2)c1cccs1 | 45.2% | nt | nt | nt
c1ccc(-c2cc3c(ccc4nonc43)nn2)cc1 | -2.5% | 0.4%[7.6 µM] | ? | ?
Cc1nc(SCC(=O)Nc2ccc(F)cc2)c2oc3ccccc3c2n1 | -4.5% | 0.631µM* | ? | ?
CCn1c(SCc2nc(-c3ccccc3)no2)nc2ccccc21 | 29.1% | ? | 25.9% | 31.6µM*
COc1ccc2[nH]cc(CCNc3ncnc4ccc(-c5ccccc5C#N)cc34)c2c1 | -12.6% | 0.4% | -16.4% | -0.1%
COCCn1c(=O)c(-c2ccccc2)nc2cnc(N3CCN(C)CC3)nc21 | 25.0% | ? | 10.7%[0.457 µM] | 3.6%
Cc1ccc(OCCN2CCN(C(=O)CCC(=O)Nc3nnc(C(C)C)s3)CC2)cc1 | 1.4% | -7.0% | -1.9% | 6.6%
Cc1occc1-c1nnc(SCC(=O)Nc2nccs2)n1CCc1ccccc1 | 1.2% | -4.3% | ? | ?
COc1ccc(Oc2ncc3nc(-c4ccc(F)cc4)c(=O)n(Cc4cccs4)c3n2)cc1 | -1.8% | 12.6µM* | 8.6%[2.29 µM] | 4.0%
O=C(CSc1nnnn1Cc1ccccc1)c1ccccc1 | 13.7% | -8.1% | 31.6µM* | ?
COc1ccc(-c2noc(-c3ccccc3C(=O)NCc3ccco3)n2)cc1 | -15.3% | -2.5% | 15.8µM* | ?
CC(C)CO/N=C1/[C@H]2O[C@@H]2[C@@H](O)[C@H]2[C@H]1CCn1c(=O)n(Cc3cc4c(cc3Cl)OCO4)c(=O)n12 | 15.3%[11.5 µM] | nt | 1.5%[11.4 µM] | 0.1%[11.4 µM]
CSc1nc(N2CCOCC2)c2ccccc2n1 | -15.1% | 10µM* | -0.1% | 10.6%
COCc1cc(C)nc(SCC(=O)Nc2cccc3cccnc23)c1C#N | nt | 10µM* | 11.8% | 6.1%
COc1ncc2nc(-c3ccccc3)c(=O)n(CCC#N)c2n1 | -21.5% | ? | -3.2% | -8.3%
COc1cc(-c2nnc(SCc3ccccc3Cl)o2)cc(OC)c1OC | 8.9% | 3.98µM* | ? | ?
O=C(Nc1ccc2c(c1)OCO2)c1cnn2c(C(F)(F)F)cc(-c3ccco3)nc12 | -19.2% | 5.01µM* | -4.2% | -18.1%
COC(=O)c1c(N)n(-c2ccc(NC(C)=O)cc2)c2nc3ccccc3nc12 | -14.5% | ? | 1.5% | -2.3%
Oc1ccc(Nc2nc(NCC3CCCO3)c3ccccc3n2)cc1 (centres undefined) | 12.6µM* | -3.5% | -13.4% | -3.9%
CN(C)c1ncc2nc(-c3ccccc3)c(=O)n(-c3ccccc3)c2n1 | -15.8% | ? | -5.5% | -0.3%
CC(=O)OC[C@@H]1O[C@@H](O/N=C2/C[C@@H](O)[C@@H](O)[C@@H]3[C@@H]4C(=O)N(C[C@@H]5CCCO5)C(=O)[C@H]4CC[C@@H]23)[C@H](OC(C)=O)[C@H](OC(C)=O)[C@@H]1OC(C)=O | 4.7%[11.5 µM] | nt | -0.1%[11.4 µM] | 0.5%[11.4 µM]
CCOc1ccc2[nH]c(=O)c(CN(Cc3cccs3)Cc3nnnn3C(C)(C)CC)cc2c1 | -14.4% | ? | 20µM* | ?
CCn1cc(SCC(N)=O)c2ccccc21 | nt | 1.5% | -14.2% | -8.8%
COc1cccc(OC)c1C(=O)NC1C(=O)N2C1SC(C)(C)C2C(=O)O (centres undefined) | 0.9% | nt | nt | nt
SMILES | ERK AVP block | CRE Fsk mod | HEK293 cAMP cs | TSHR ag
COc1cccc(-c2cc(C(F)(F)F)nc(NCc3ccco3)n2)c1 | 197.7% | 15.8% | ? | ?
CN1/C(=C\C(=O)COc2ccc3c(c2)OCO3)C(C)(C)c2ccccc21 | ? | -11.3% | 31.6µM* | ?
O=C(CN1CCN(S(=O)(=O)c2ccc(Br)cc2)CC1)Nc1ccccc1F | nt | nt | 31.6µM* | ?
Cc1noc(C)c1-c1nccc(NCc2cccnc2)n1 | 2.1% | ? | 13.9% | -0.6%
C=C(C)CSc1nnc(-c2cccc(S(=O)(=O)N(C)C)c2)n1-c1cc(OC)ccc1OC | -23.9% | ? | 12.6µM* | ?
Cc1ccc(C(=O)c2coc3ccc(O)c(CN4CCN(C)CC4)c23)cc1 | 25.5% | 2.5% | 12.6µM* | ?
c1ccc(CC2CCN(C(c3cccs3)c3nnnn3C3CCCC3)CC2)cc1 (centres undefined) | -1.4% | 11.4% | ? | ?
COC(=O)C(C(=O)OC)C1O[C@@]23COCCC2(C)C3c2ccccc21 (some centres undefined) | 29.2%[11.5 µM] | nt | 8.6%[11.4 µM] | 18.6%[11.4 µM]
O=c1[nH]c2cc3c(cc2cc1CN(Cc1cccs1)Cc1nnnn1Cc1ccco1)OCCO3 | 25.7% | ? | 0.3% | 10.1%[11.4 µM]
Cc1nc(SCC(=O)NCC2CCCO2)c2oc3ccccc3c2n1 (centres undefined) | -20.6% | 10µM* | 2.3% | 23.4%
CCC(=O)Nc1cc(-c2nn(C)c(=O)c3ccccc23)ccc1OC | -15.3% | 12.6µM* | ? | ?
CCc1cc2c(nc1CC)CCN(CC/C(C)=N/OC[C@@H](O)COCc1ccco1)C2 | -16.4%[11.5 µM] | nt | 12.4%[11.4 µM] | 0.5%[11.4 µM]
COc1ccc(-c2cc(C(F)(F)F)nc(NCc3ccco3)n2)cc1OC | -11.0% | 2.51µM* | 10µM* | ?
C[C@@H](C(=O)N[C@@H](CO)Cc1ccccc1)[C@@H]1C[C@@]1(C)[C@@H](NC(=O)OCc1ccccc1)c1ccccc1 | -4.9% | -20.3% | -1.9% | 17.6%
O=C(OCc1nnc(-c2ccccc2)o1)c1ccc2c(c1)OCO2 | 21.6% | 1.3% | 39.8µM* | ?
Cn1nc(-c2ccc(OCC(=O)Nc3cccnc3)cc2)c2ccccc2c1=O | 31.6µM* | ? | -5.6% | 2.0%
COc1cc(-c2nnc(SCc3c(F)cccc3Cl)o2)cc(OC)c1OC | 13.6% | ? | 31.6µM* | ?
CCOc1ccccc1-n1c(SCC(=O)Nc2nccs2)nnc1-c1ccoc1C | 6.0% | 2.9% | 12.6µM* | ?
O=C(c1cnccn1)N1CCC2(CC1)CN(Cc1cc(C(F)(F)F)cc(C(F)(F)F)c1)C2 | -14.7% | -10.6% | 26.3% | 19.7%
Fc1ccc(C(c2nnnn2C2CCCC2)N2CCN(Cc3ccncc3)CC2)cc1 (centres undefined) | 0.4% | 0.6% | 14.1% | -51.4%
COc1ccc(-c2noc(COc3ccc(C)c(C)c3)n2)cc1OC | -19.2% | ? | 26.1% | nt
CCN(C(=O)N(CC)c1ccccc1)c1ccccc1 | 0.2% | -0.8% | 15.8µM* | ?
COc1ccc(S(=O)(=O)Nc2cc(C(C)C)c(O)cc2C)cc1 | -6.9% | -5.2% | -1.8% | 10.5%
COC(=O)C(NC(=O)c1ccccc1)=C(C)C | -6.8% | -11.2% | 2.4% | -10.2%
NC(N)=NC[C@H](N)C(=O)O | -5.6%[11.5 µM] | 7.5%[7.6 µM] | ? | ?
C=C/C(C)=C/[C@]1(C)SC(=O)C(C)=C1O | 18.3% | -0.2% | 5.4% | 4.5%
Cc1ccc2[nH]c(-c3ccccc3)cc(=O)c2c1 | -6.2% | 1.58µM* | 21.8%[11.4 µM] | 20.6%[11.4 µM]
